G9a inh = blocks human histone lysine methyltransferase G9a; Q96KQ7; G9a H3K9 monomethylation, AlphaScreen, 2 h; Potency, µM (series often up to 102 µM), inactives show at the highest dose activity, negative = inhibition, hits mostly inhibitors; 8.8% of 350,000 active; further: potency means the concentration at half of the fitted maximal effect; on the % scale 0 is the no-effect control and ±100 the full control effect; nearly all actives have a fitted effect of over 75% in size
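Readings reflect AlphaScreen signal from monomethyl-H3K9 antibody detection. HMT at 20 nM; substrate b-H3K9 500 nM; cofactor SAM 20 uM; 2 h RT reaction; compounds tested as titrations in qHTS with 15 min preincubation.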
JMJD2A Tudor = inhibitors of human JMJD2A Tudor domain; Potency, µM (top dose mostly 114 µM), inactives show top-dose activity change, negative = inhibition, hits mostly inhibitors; O75164; 4.4% of 390,000 active; AID 504339; AlphaScreen JMJD2A-Tudor / H3K4me3 peptide binding; further: potency means the concentration at half of the fitted maximal effect; on the % scale 0 is the no-effect control and ±100 the full control effect; nearly all actives have a fitted effect of over 50% in size
Six1-Eya2 inh = Six1/Eya2 interaction inhibition | Q15475+O00167 | AlphaScreen GST-Six1/His-Eya2 binding, biochemical; stronger effect = lower value | activity change, % (no concentration beside the values) | 0.56% of 360,000 active | AID 651725; in the data active means activity change below about -65%; inconclusive means mostly about -30% to -63%; further: on the % scale 0 is the no-effect control and ±100 the full control effect
Target sequence (O00167 whole entry, looked up): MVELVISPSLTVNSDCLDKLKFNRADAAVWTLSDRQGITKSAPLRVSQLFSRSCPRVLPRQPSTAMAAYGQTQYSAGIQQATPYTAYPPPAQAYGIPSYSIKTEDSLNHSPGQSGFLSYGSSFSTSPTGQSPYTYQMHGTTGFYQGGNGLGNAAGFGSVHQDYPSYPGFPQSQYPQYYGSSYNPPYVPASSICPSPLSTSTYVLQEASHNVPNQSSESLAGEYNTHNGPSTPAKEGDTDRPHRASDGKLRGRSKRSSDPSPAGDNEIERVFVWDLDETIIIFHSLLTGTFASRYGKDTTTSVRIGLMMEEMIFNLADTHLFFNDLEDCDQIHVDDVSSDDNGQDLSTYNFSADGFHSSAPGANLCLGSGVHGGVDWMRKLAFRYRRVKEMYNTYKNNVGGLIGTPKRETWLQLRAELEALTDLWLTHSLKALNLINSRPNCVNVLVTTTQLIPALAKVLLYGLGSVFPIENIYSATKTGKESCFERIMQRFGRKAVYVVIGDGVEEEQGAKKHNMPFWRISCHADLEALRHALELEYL
Target sequence (Q15475 whole entry, looked up): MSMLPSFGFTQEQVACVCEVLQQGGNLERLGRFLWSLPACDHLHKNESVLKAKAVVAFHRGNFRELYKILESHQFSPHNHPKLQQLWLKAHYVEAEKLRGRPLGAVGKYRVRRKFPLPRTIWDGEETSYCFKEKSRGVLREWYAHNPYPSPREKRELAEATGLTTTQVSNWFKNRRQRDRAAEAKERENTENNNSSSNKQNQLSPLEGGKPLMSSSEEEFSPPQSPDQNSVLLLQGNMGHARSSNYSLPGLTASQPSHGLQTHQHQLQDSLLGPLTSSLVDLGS
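AlphaScreen luminescence read after one hour at 37 °C in darkness. Pin-transferred compounds met GST-Six1 and His-Eya2 protein (5X stock 250 nM/500 nM) plus glutathione donor and Ni-chelate acceptor beads (5X, 50 ug/mL).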
CtBP-E1A inh = inhibitors of CtBP/E1A interaction; activity change, % (no concentration beside the values); AlphaScreen GST-E1A/His-CtBP binding, 1536-well; stronger effect = lower value; AID 651724; 0.49% of 340,000 active; in the data active means activity change below about -65%; inconclusive means mostly about -30% to -63%; further: on the % scale 0 is the no-effect control and ±100 the full control effect
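AlphaScreen with 125 nM GST-E1A and 125 nM His-CtBP (5X stocks) in Tris pH 8.0, 300 mM NaCl, BSA, Tween 20, TCEP. Compounds preincubated 2 h at 37 deg C, then glutathione donor/nickel acceptor beads added for 1 h at 37 deg C in dark.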
HP1b chromo inh = blocks HP1-beta chromodomain binding to methylated histone tails; P83916; AlphaScreen HP1-beta / biotin-H3K9me3 peptide binding; Potency, µM (top dose mostly 114 µM), inactives show at the top dose activity change, negative = inhibition, most hits filed as inhibitors; 0.56% of 390,000 active; further: potency means the concentration at half of the fitted maximal effect; nearly all actives have a fitted effect of over 70% in size
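Compound inhibition of the preformed complex between 50 nM HP1-beta and 50 nM biotinylated H3K9me3 peptide was read by AlphaScreen. Buffer was PBS pH 7.4 with 0.01% Tween-20. Incubations ran 30 min at room temperature, with 10 ug/mL donor/acceptor beads.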
BAZ2B block = blocks human BAZ2B | Q9UIF8 | AlphaScreen BAZ2B-H3K14Ac peptide displacement | Potency, µM (top dose mostly 114 µM), inactives show at the top dose activity change, negative = inhibition, actives largely listed as inhibitors | 4.4% of 360,000 active; further: potency means the concentration at half of the fitted maximal effect; on the % scale 0 is the no-effect control and ±100 the full control effect; nearly all actives have a fitted effect of over 60% in size
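BAZ2B 50 nM plus b-H3(5-23)K14Ac 50 nM, PBS pH 7.4/0.01% Tween-20, 30 min RT; compound added (max 110 uM), 30 min RT; streptavidin donor/Ni-chelate acceptor beads 10 ug/mL final, 20 min dark; AlphaScreen read.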
* marks the source's active call; other numbers are inactive results; ? = inconclusive; / = no result shown; [ ] = remark or other dose. Shown are actives, neighbours in structure and some others; about 10% of the full set was active somewhere. Unless noted, the call rests on the fitted dose curve; in most records, active means well fitted inhibition curve with a large enough effect; inconclusive means small, poorly fitted or top-dose-only effect; inactive means no such curve, though single readings can be large or run the other way.

SMILES | G9a inh | JMJD2A Tudor | Six1-Eya2 inh | CtBP-E1A inh | HP1b chromo inh | BAZ2B block
CCOc1ccccc1N1CCN(CC(=O)Nc2nc(C)c(C(=O)N(C)C)s2)CC1 | / | 14.1µM* | 9.4 | -3.7 | 1.0% | -6.2%
Cn1c(N)c(C(=O)CSc2nnc(NC3CCCCC3)s2)c(=O)n(C)c1=O | 50.1µM* | 3.7% | ? | -24.6 | 18.4% | 1.3%
CN(C)CC#Cc1cccc(-c2nc(C(=O)O)cc3c2[C@@H](CCO)N(S(=O)C(C)(C)C)C3)c1 (some centres undefined) | / | / | -2.7 | 6.6 | / | /
CCOC(=O)CCn1c(CC(=O)OCC)nc2ccccc21 | 50.1µM* | -24.4% | 2.6 | 10.5 | 45.2% | ?
Cc1nc(N)sc1-c1csc(Nc2cccc(C(=O)O)c2)n1 | 44.7µM* | ? | -18.8 | / | -0.9% | 50.1µM*
COC(=O)C1=C(C)NC(=O)/C1=C\c1cc(C)n(-c2cccc(C)c2)c1C | -1.6%[12.7 µM] | 44.7µM* | -5.4 | -2.1 | 20µM* | 39.8µM*
CCOc1ccc(C(=O)OCC(=O)N2CCOCC2)cc1OCC | 21.6% | -15.0% | 12.0 | 2.6 | -22.3% | 4.6%
Cc1ccc(-c2nnc(SCC(=O)O)n2N)cc1 | -27.8%[59 µM] | -30.6% | 0.9 | 7.5 | 32.3% | 2.3%
Cc1c(Cl)cccc1-n1cnc(=O)c2ccccc21 | / | 5.4% | 4.2 | 2.9 | 14.6% | /
CCOc1ccccc1N(C)C(=O)c1cc(S(=O)(=O)NCc2ccc(C)cc2)ccc1F | -12.3%[59 µM] | -12.8% | / | / | 0.4% | -1.6%
Cc1ccc(NC(=O)CSc2nnc(-c3cccnc3)s2)cc1 | 79.4µM* | -6.0% | -1.4 | -2.7 | 33.1% | 20.2%
COc1ccc(N2CCN(CC(O)COc3ccc(C)c(C)c3)CC2)cc1 (centres undefined) | 31.6µM* | 56.2µM* | ? | -27.6 | ? | 44.7µM*
CCC(C)N(C(=O)COC(=O)c1ccccc1SCC(=O)N1CCCC1)C1CCS(=O)(=O)C1 (centres undefined) | / | -9.0% | 7.9 | -1.0 | 18.1% | -7.4%
CCn1c(CC(=O)Nc2cccc(OC)c2)nnc1SCC(=O)N1CCN(c2ccccc2)CC1 | 12.6µM* | -24.7% | -15.5 | -16.0 | 6.3% | -28.2%
CC1CCN(CC(=O)N2c3ccccc3CC2C)CC1 (centres undefined) | -3.7% | -3.6% | 0.8 | 1.8 | 27.5% | -3.5%
COC(=O)C1=CO[C@@H](O)[C@@H]2C(CO)=CC[C@H]12 | 0.7%[59 µM] | / | / | / | / | /
Cc1cccc(CNC(=O)CCCN2C(=O)CCn3nc(-c4cn(C)c5ccccc45)cc32)c1 | 8.7%[59 µM] | -21.1% | / | / | 11.9%[57 µM] | -4.3%
CC(C)C[C@@H]1NC(=O)[C@H](CO)NC(=O)c2cc([N+](=O)[O-])cc(I)c2OCC[C@@H](C(N)=O)NC1=O | 39.8µM* | -9.3% | -3.9 | 1.7 | 28.1% | -31.6%
COc1cccc(CNCC(=O)NC(=O)NC2CCCC2)c1 | / | 22.4µM* | 8.1 | 5.2 | ? | /
S=c1[nH]nc(Cn2cnc3ccccc32)n1-c1ccccc1 | 8.91µM* | 4.47µM* | -2.2 | 9.0 | -7.0% | -14.9%
COc1ccccc1NC(=O)CN1CCC(n2nnc3cc(F)ccc32)CC1 | 3.3%[12.7 µM] | -11.8% | -2.2 | 1.9 | 42.9% | -1.6%
CCOC(=O)C1CCCN(C(=O)COc2ccc(C(C)(C)C)cc2)CC1 (centres undefined) | / | / | -0.4 | 5.8 | / | /
CCOC(=O)c1c(NC(=O)c2ccoc2C)sc(C(=O)N(C)C)c1C | 31.6µM* | ? | -1.8 | -1.0 | -7.6% | 8.2%
O=C1COc2ccc(-c3csc(=Nc4ccc(OC(F)F)cc4)n3CC3CCCO3)cc2N1 (centres undefined) | 27.1%[0.501 µM] | ? | -23.2 | -24.0 | -15.1% | ?
CCCCN(C(=O)c1cc(Cl)nc2ccccc12)c1c(N)n(CCCC)c(=O)[nH]c1=O | 56.2µM* | -30.6% | -1.0 | -12.5 | 22.5% | 1.3%
SMILES | G9a inh | JMJD2A Tudor | Six1-Eya2 inh | CtBP-E1A inh | HP1b chromo inh | BAZ2B block
Cc1ccc(-n2nc(C)cc2NC(=O)CC#N)cc1 | 26.0% | 8.9% | -0.4 | 0.5 | 38.2% | -13.6%
COc1ccc(N2CCN(S(=O)(=O)c3c(C)nc4sccn4c3=O)CC2)cc1 | -26.4% | -8.2% | -6.3 | -0.9 | 20.4% | 1.4%
CCC1OC(=O)C[C@H](O)C(C)[C@@H](O[C@@H]2OC(C)C(O)C(N(C)C)C2O)C(CCN2CC(C)CC(C)C2)CC(C)C(=O)/C=C/C(C)=C\[C@@H]1COC1OC(C)C(O)C(OC)C1OC (some centres undefined) | -47.9%[2.33 µM] | / | / | / | / | /
Cc1ccc(NC(=O)CNCc2ccccc2Cl)cc1S(=O)(=O)N(C)C | -12.1% | 3.16µM* | -2.6 | -1.0 | 31.6µM* | 50.1µM*
O=[N+]([O-])c1ccc(N2CCN(Cc3ccc(Br)o3)CC2)cc1 | ? | 22.4µM* | -16.0 | -8.2 | ? | 79.4µM*
COCCCn1cc(C(=O)c2cc(OC)ccc2OCC(=O)Nc2cc(C)on2)cc(C#N)c1=O | 5.6%[12.7 µM] | 7.4% | -0.8 | 2.0 | 32.7% | 7.2%
CCOC(=O)c1cc(-c2ccccc2)n(CCCC(=O)Nc2ccc(C)c(Cl)c2)c1C | -34.5%[59 µM] | -19.9% | / | / | 24.3% | -7.6%
CCOc1ccc(S(=O)(=O)N2CCN(C(=O)CN3C(=O)NC4(CCCC4)C3=O)CC2)cc1 | 31.6µM* | -1.4% | 4.5 | 2.3 | 35.0% | 0.4%
COc1ccc([C@H]2CN(c3ccc(OC)cc3)C(=O)[C@@H]2CC(=O)Nc2ccccc2)cc1 | / | / | -25.7 | -16.1 | / | /
Cc1ccc(C(NC(=O)C(C)C)c2cc([N+](=O)[O-])c3cccnc3c2O)cc1 (centres undefined) | ? | 25.1µM* | -88.4* | -96.3* | -8.4% | 7.94µM*
CCc1ccc(NS(=O)(=O)c2[nH]ncc2C(=O)OC)cc1 | 2.51µM* | 56.2µM* | / | / | 18.5% | ?
C=CCc1cc(Cl)ccc1OCCOCCNC(C)CC (centres undefined) | 10µM* | 1.41µM* | 14.8 | 11.0 | ? | 50.1µM*
COc1ccc(-c2cnc(SCC(=O)Nc3nc(C(C)(C)C)cs3)n2Cc2ccco2)cc1 | ? | ? | -21.7 | -29.2 | ? | ?
COC(=O)c1cccc(Nc2ncnc3sccc23)c1 | 35.5µM* | -12.0% | -0.3 | 0.8 | 53.6% | /
COc1ccccc1-n1nc(-c2ccccc2)c2cnc3c(F)cc(F)cc3c21 | 3.4%[59 µM] | -18.3% | / | / | 27.0% | /
CCCCC(c1nnnn1CS(=O)(=O)c1ccc(C)cc1)N1CCN(c2ccccc2)CC1 (centres undefined) | ? | ? | -15.4 | -0.9 | 5.5% | -1.5%
O=C1CC(Sc2cccs2)C(=O)N1c1ccccc1 (centres undefined) | / | 1.4% | -1.7 | -3.2 | 34.0% | -0.6%
O=C1N=C(N2CCCC2)CN1c1ccccc1 | ? | 0.0% | 24.3 | 0.0 | 23.3% | 0.8%

High-throughput results deposited in PubChem by National Center for Advancing Translational Sciences (NCATS).
